Laboratory results reported in PubChem BioAssay AID1159580 (chemical genetic matrix, 2015).
Screen size: about 5,500 compounds; about 2,000 (36%) were called active. About 18% were inconclusive and are not listed. Rule as the data show it: active = normalized growth mostly below about 0.91 (no sharp cut-off); inconclusive = no clear call, values can overlap the other calls; inactive = mostly above about 0.92. The list shows a part of the results.

Test: chemical genetic growth profiling, strain panel (AID 1159580);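 also: tested at 20 µM; growth read once vehicle control cultures reached saturation at 30 °C; 1 = growth at the plate median or of vehicle wells; lower values mean less growth of the strain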
Conditions: growth OD
[1] = S. cerevisiae deletion strains, locus YDL101C, strain DUN1, hits give low values
[2] = S. cerevisiae deletion strains, locus YHR030C, strain SLT2, hits give low values
[3] = S. cerevisiae deletion strains, locus YAL013W, strain DEP1, hits give low values
[4] = S. cerevisiae deletion strains, locus YBR229C, strain ROT2, hits give low values
[5] = S. cerevisiae deletion strains, locus YDR150W, strain NUM1, hits give low values
[6] = S. cerevisiae deletion strains, locus YEL061C, strain CIN8, hits give low values
[7] = S. cerevisiae deletion strains, locus YGR078C, strain PAC10, hits give low values
[8] = S. cerevisiae deletion strains, locus YHR087W, strain rtc3, hits give low values
[9] = S. cerevisiae deletion strains, locus YJR043C, strain POL32, hits give low values
[10] = S. cerevisiae deletion strains, locus YJR075W, strain HOC1, hits give low values
[11] = S. cerevisiae deletion strains, locus YLR039C, strain RIC1, hits give low values
[12] = S. cerevisiae deletion strains, locus YLR058C, strain SHM2 (second series), hits give low values
[13] = S. cerevisiae deletion strains, locus YLR085C, strain ARP6, hits give low values
[14] = S. cerevisiae deletion strains, locus YLR262C, strain YPT6, hits give low values
[15] = S. cerevisiae deletion strains, locus YML094W, strain GIM5, hits give low values
[16] = S. cerevisiae deletion strains, locus YMR219W, strain ESC1, hits give low values
[17] = S. cerevisiae deletion strains, locus YMR263W, strain SAP30, hits give low values
[18] = S. cerevisiae deletion strains, locus YNL153C, strain GIM3, hits give low values
[19] = S. cerevisiae deletion strains, locus YNL298W, strain CLA4 (second series), hits give low values
[20] = S. cerevisiae deletion strains, locus YNL322C, strain KRE1, hits give low values
[21] = S. cerevisiae deletion strains, locus YNR030W, strain Alg12, hits give low values
[22] = S. cerevisiae deletion strains, locus YPL055C, strain LGE1, hits give low values
[23] = S. cerevisiae deletion strains, locus YPL241C, strain CIN2, hits give low values
[24] = S. cerevisiae deletion strains, locus YPR135W, strain CTF4, hits give low values
[25] = S. cerevisiae strains, strain wild type, hits give low values

Measured: normalized growth

Cc1cc(-c2onc(C)c2C(=O)Sc2ccccc2)no1
active: [2] 0.743 | S. cerevisiae deletion strains, locus YLR113W, strain HOG1, hits give low values 0.453 | S. cerevisiae deletion strains, locus YPL256C, strain CLN2, hits give low values 0.695
inactive: S. cerevisiae deletion strains, locus YAR019C, strain CDC15, hits give low values 0.941 | S. cerevisiae deletion strains, locus YBL105C, strain PKC1, hits give low values 0.963 | S. cerevisiae deletion strains, locus YBR135W, strain CKS1, hits give low values 0.939 | S. cerevisiae deletion strains, locus YBR136W, strain MEC1, hits give low values 0.961 | S. cerevisiae deletion strains, locus YBR160W, strain CDC28, hits give low values 0.954 | S. cerevisiae deletion strains, locus YDL017W, strain CDC7, hits give low values 0.957 | S. cerevisiae deletion strains, locus YDL028C, strain MPS1, hits give low values 0.958 | [1] 0.959 | S. cerevisiae deletion strains, locus YDL108W, strain KIN28, hits give low values 0.962 | S. cerevisiae deletion strains, locus YDL132W, strain cdc53, hits give low values 0.926 | S. cerevisiae deletion strains, locus YDL214C, strain PRR2, hits give low values 0.826 | S. cerevisiae deletion strains, locus YDR052C, strain DBF4, hits give low values 0.971 | S. cerevisiae deletion strains, locus YDR054C, strain cdc34, hits give low values 0.918 | S. cerevisiae deletion strains, locus YDR226W, strain ADK1, hits give low values 0.954 | S. cerevisiae deletion strains, locus YDR477W, strain SNF1, hits give low values 0.811 | S. cerevisiae deletion strains, locus YER123W, strain YCK3, hits give low values 0.736 | S. cerevisiae deletion strains, locus YER133W, strain GLC7, hits give low values 0.823 | S. cerevisiae deletion strains, locus YFL009W, strain cdc4, hits give low values 0.921 | S. cerevisiae deletion strains, locus YFL029C, strain CAK1, hits give low values 0.921 | S. cerevisiae deletion strains, locus YFR003C, strain YPI1, hits give low values 0.958 | S. cerevisiae deletion strains, locus YFR019W, strain FAB1, hits give low values 0.909 | S. cerevisiae deletion strains, locus YFR028C, strain CDC14, hits give low values 0.96 | S. cerevisiae deletion strains, locus YGR040W, strain KSS1, hits give low values 0.852 | S. cerevisiae deletion strains, locus YGR052W, strain FMP48, hits give low values 0.81 | S. cerevisiae deletion strains, locus YGR092W, strain DBF2, hits give low values 0.705 | S. cerevisiae deletion strains, locus YHR079C, strain IRE1, hits give low values 0.704 | S. cerevisiae deletion strains, locus YHR082C, strain KSP1, hits give low values 0.901 | S. cerevisiae deletion strains, locus YHR205W, strain SCH9, hits give low values 0.657 | S. cerevisiae deletion strains, locus YIL147C, strain SLN1, hits give low values 0.958 | S. cerevisiae deletion strains, locus YJL095W, strain BCK1, hits give low values 0.704 | S. cerevisiae deletion strains, locus YJL128C, strain PBS2, hits give low values 0.888 | S. cerevisiae deletion strains, locus YJL157C, strain FAR1, hits give low values 0.819 | S. cerevisiae deletion strains, locus YJR016C, strain ILV3, hits give low values 0.944 | S. cerevisiae deletion strains, locus YJR066W, strain TOR1 (second series), hits give low values 0.708 | S. cerevisiae deletion strains, locus YJR066W, strain TOR1, hits give low values 0.892 | S. cerevisiae deletion strains, locus YKL048C, strain ELM1, hits give low values 0.942 | S. cerevisiae deletion strains, locus YKL067W, strain YNK1, hits give low values 0.824 | S. cerevisiae deletion strains, locus YKL101W, strain HSL1, hits give low values 0.881 | S. cerevisiae deletion strains, locus YKL193C, strain SDS22, hits give low values 0.942 | S. cerevisiae deletion strains, locus YKL203C, strain TOR2, hits give low values 0.885 | S. cerevisiae deletion strains, locus YLR133W, strain CKI1, hits give low values 0.867 | S. cerevisiae deletion strains, locus YLR403W, strain SFP1, hits give low values 0.794 | S. cerevisiae deletion strains, locus YML070W, strain DAK1, hits give low values 0.829 | S. cerevisiae deletion strains, locus YMR001C, strain CDC5, hits give low values 0.935 | S. cerevisiae deletion strains, locus YMR205C, strain PFK2 (second series), hits give low values 0.87 | S. cerevisiae deletion strains, locus YMR277W, strain FCP1, hits give low values 0.925 | S. cerevisiae deletion strains, locus YNL006W, strain LST8, hits give low values 0.962 | S. cerevisiae deletion strains, locus YNL020C, strain ARK1, hits give low values 0.846 | S. cerevisiae deletion strains, locus YNL161W, strain CBK1, hits give low values 0.947 | S. cerevisiae deletion strains, locus YNL183C, strain NPR1, hits give low values 0.68 | S. cerevisiae deletion strains, locus YNL207W, strain RIO2, hits give low values 0.947 | S. cerevisiae deletion strains, locus YNL222W, strain SSU72, hits give low values 0.943 | S. cerevisiae deletion strains, locus YNL307C, strain MCK1 (second series), hits give low values 0.802 | S. cerevisiae deletion strains, locus YOL078W, strain AVO1, hits give low values 0.918 | S. cerevisiae deletion strains, locus YOL136C, strain PFK27, hits give low values 0.843 | S. cerevisiae deletion strains, locus YOR061W, strain CKA2, hits give low values 0.859 | S. cerevisiae deletion strains, locus YOR119C, strain RIO1, hits give low values 0.836 | S. cerevisiae deletion strains, locus YOR231W, strain MKK1, hits give low values 0.75 | S. cerevisiae deletion strains, locus YOR329C, strain SCD5, hits give low values 0.95 | S. cerevisiae deletion strains, locus YPL031C, strain PHO85, hits give low values 0.783 | S. cerevisiae deletion strains, locus YPL153C, strain RAD53, hits give low values 0.756 | S. cerevisiae deletion strains, locus YPL204W, strain HRR25, hits give low values 0.805 | S. cerevisiae deletion strains, locus YPL209C, strain IPL1, hits give low values 0.944 | S. cerevisiae deletion strains, locus YPR025C, strain CCL1, hits give low values 0.956 | S. cerevisiae deletion strains, locus YPR106W, strain ISR1, hits give low values 0.973 | S. cerevisiae deletion strains, locus YPR111W, strain DBF20, hits give low values 0.97 | S. cerevisiae deletion strains, strain NNK1, hits give low values 0.953 | S. cerevisiae deletion strains, strain TSCII, hits give low values 0.93

CSc1cc(C(F)(F)F)cc(SC)c1SC
active: S. cerevisiae deletion strains, locus YDL134C, strain PPH21, hits give low values 0.909 | [2] 0.678 | [11] 0.785 | [14] 0.809 | S. cerevisiae deletion strains, locus YMR307W, strain GAS1, hits give low values 0.373
inactive: [3] 0.993 | [4] 0.975 | [1] 0.992 | [5] 1.01 | [6] 0.987 | [7] 0.981 | [8] 0.953 | S. cerevisiae deletion strains, locus YJL187C, strain SWE1, hits give low values 0.986 | [9] 0.988 | [10] 0.945 | S. cerevisiae deletion strains, locus YKL190W, strain CNB1, hits give low values 0.967 | [12] 0.974 | [13] 0.958 | [15] 1.01 | [16] 0.978 | [17] 0.997 | [18] 1 | [19] 0.975 | [20] 0.969 | [21] 0.974 | [22] 0.866 | [23] 0.986 | [24] 0.909 | [25] 0.925

COc1ccccc1N1CCN(C(=O)Nc2cc(Cl)cc(Cl)c2)CC1
inactive: [3] 0.934 | [4] 0.988 | S. cerevisiae deletion strains, locus YCL061C, strain MRC1, hits give low values 0.927 | [1] 0.967 | [5] 0.854 | [6] 0.914 | [7] 0.965 | [8] 0.97 | [9] 0.971 | [10] 0.986 | [11] 1.09 | [12] 1 | [14] 1.05 | [16] 1 | [17] 0.937 | [18] 0.975 | [20] 0.984 | S. cerevisiae deletion strains, locus YOL006C, strain TOP1, hits give low values 0.857 | [24] 0.667 | [25] 0.922
active: [2] 0.434 | [13] 0.511 | [15] 0.823 | [19] 0.715 | [21] 0.877 | [22] 0.761 | [23] 0.716
